These results are taken from the supplement of paper PMC6555819.

Holding throughout (experiment): PBM binding z-score (relative to random genomic background probes); higher = stronger binding; sequences stand for … in GC…GCGATTGACAGCGTAGAATGAAGG
Assay [1] relates to FXR:RXRa (NR concentration 270 nM, RXRa partner concentration 90 nM). The method in brief:
(§1)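 Regression normalization was applied to scanned fluorescence from custom Agilent 4×180K protein-binding microarrays. Before scanning, arrays were incubated 1 h with ligand-free nuclear receptor dimers, and binding was detected with antibodies against each partner (one per run). Binding z-scores use the random background probes as reference.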

The subject of assay [2] is LXRa:RXRa (NR concentration 270 nM, RXRa partner concentration 90 nM). In outline: as §1
Assay [3] has as its system LXRa homodimer (NR concentration 270 nM). In outline: as §1
The test system of assay [4] is LXRb:RXRa (NR concentration 270 nM, RXRa partner concentration 90 nM). The method in brief:
as §1

For assay [5], the system named is LXRb homodimer (NR concentration 270 nM). In outline: as §1
Assay [6] deals with PPARa:RXRa (NR concentration 270 nM, RXRa partner concentration 90 nM). The method in brief:
as §1

Assay [7] deals with PPARg:RXRa (NR concentration 180 nM, RXRa partner concentration 90 nM). In outline: as §1
The test system of assay [8] is PPARg:RXRa 270nM:90nM, anti-RXR (NR concentration 270 nM, RXRa partner concentration 90 nM). In outline: as §1
The subject of assay [9] is PPARg:RXRa 30nM:10nM, anti-RXR (NR concentration 30 nM, RXRa partner concentration 10 nM). In outline: as §1
Assay [10] has as its system PPARg:RXRa 90nM:30nM, anti-RXR (NR concentration 90 nM, RXRa partner concentration 30 nM). The method in brief: as §1
Assay [11] deals with PPARg:RXRa DBDmut IVT, anti-RXR (DBD mutation: RXRa K156A/R161A, NR concentration 270 nM, RXRa partner concentration 90 nM). In outline:
as §1

Assay [12] concerns PPARg:RXRa IVT, anti-PPARg (NR concentration 270 nM, RXRa partner concentration 90 nM). In outline:
as §1

Assay [13] has as its system PPARg DBDmut:RXRa IVT, anti-PPARg (DBD mutation: PPARg1 K132A/R137A, NR concentration 270 nM, RXRa partner concentration 90 nM). The method in brief:
as §1

In assay [14] the test system is PPARg DBDmut IVT, anti-PPARg (DBD mutation: PPARg1 K132A/R137A, NR concentration 270 nM). In outline: as §1
The subject of assay [15] is PPARg homodimer (NR concentration 180 nM). The method in brief:
as §1

Assay [16] concerns PXR:RXRa (NR concentration 270 nM, RXRa partner concentration 90 nM). The method in brief:
as §1

Assay [17] has as its system PXR homodimer (NR concentration 270 nM). The method in brief: as §1
Assay [18] concerns RARa:RXR (NR concentration 270 nM, RXRa partner concentration 90 nM). The method in brief: as §1
In assay [19] the test system is RARa homodimer (NR concentration 270 nM). The method in brief: as §1
For assay [20], the system named is RARb:RXRa (NR concentration 270 nM, RXRa partner concentration 90 nM). In outline:
as §1

For CGGACGAGGGCATGAGTTGATAGCAAATGCCGAT, the PBM binding z-score is 0.265 in assay [1]; 0.0809 in assay [2]; -0.262 in [3]; -0.154 in assay [4]; -0.96 in [5]; 1.01 in [6]. The PBM binding z-score is 0.992 in assay [7]; 0.682 in [8]; -0.202 in [9]; 0.196 in [10]; 1.74 in assay [11]; 0.979 in [12]. The PBM binding z-score was -0.792 in assay [13]; -1.58 in [14]; -0.164 in assay [15]; 0.528 in assay [16]; 0.00329 in assay [17]; 0.284 in assay [18]. The PBM binding z-score in assay [19] was found to be 0.0592; in [20], 2.03.

On to AGAACGAGGGCTCGCTGAGTTGATAGCAGAGTAG, for which the PBM binding z-score in assay [1] was -0.628; in [2], -0.88; in [3] it was -0.835; in assay [4] it was -0.918; in [5], -1.31; in [6], -0.747. Further, the PBM binding z-score in assay [7] is 0.239; in [8], -0.824; in assay [9] it was -0.528; in assay [10] it was -0.552; in assay [11], -0.0756; in assay [12] it was -0.495. For the same sequence, the PBM binding z-score is -1.3 in assay [13]; -0.699 in assay [14]; -0.792 in [15]; -0.724 in assay [16]; -0.639 in [17]; -0.678 in assay [18]. Also, the PBM binding z-score in [19] is -1.21; in [20], -0.365.

As to TAGCCTAGGTCATGCGGGCCAGTTTAGTGTCGGC, the PBM binding z-score was 3.92 in [1]; 3.15 in [2]; 0.212 in assay [3]; 1.71 in assay [4]; -0.269 in [5]; 3.27 in assay [6]. Besides, the PBM binding z-score in [7] was 1.32; in [8], 2.02; in assay [9], -0.211; in assay [10] it was 1.01; in [11], 2.01; in [12], 2.55. Besides, the PBM binding z-score in [13] was -0.215; in assay [14] it was -0.754; in [15], 0.303; in [16] it was 1.59; in [17], -0.464; in assay [18], 2.22. Besides, the PBM binding z-score in [19] is -0.83; in assay [20], 3.45.

Regarding CGTCCAAGGTCAAACGTCAGTGAAGAGATGACGG, the PBM binding z-score worked out at 7.81 in assay [1]; 5.85 in assay [2]; 1.39 in assay [3]; 4.54 in [4]; 1.77 in assay [5]; 6.06 in assay [6]. Further, the PBM binding z-score came out at 5.95 in assay [7]; 6.15 in assay [8]; 3.64 in [9]; 5.2 in assay [10]; 4.12 in assay [11]; 4.1 in [12]. Moreover, the PBM binding z-score in assay [13] is 0.591; in assay [14], -0.466; in assay [15] it was 2.61; in [16], 4.43; in assay [17], 0.834; in [18] it was 5.04. In addition, the PBM binding z-score in assay [19] amounted to 0.465; in assay [20], 5.22.

As for GCTTGTATATCAAGGTTAAGAAAGACTAAGCTAA, the PBM binding z-score in assay [1] was 0.268; in assay [2], 1.1; in assay [3], -0.0678; in assay [4], 0.659; in assay [5], -0.396; in assay [6], 1.19. Further, the PBM binding z-score is 0.639 in [7]; 0.798 in assay [8]; 0.189 in assay [9]; 0.527 in [10]; 0.247 in [11]; 0.653 in assay [12]. Besides, the PBM binding z-score in [13] was 0.195; in [14], 0.533; in assay [15] it was -0.0686; in [16] it was 0.625; in [17], -0.223; in [18] it was 0.967. Moreover, the PBM binding z-score in assay [19] came to 0.663; in [20], 1.03.

Turning to TCATATAGGTAAATGCTAGGTGGAAGTCCGATCT, the PBM binding z-score is 0.532 in assay [1]; 0.496 in assay [2]; 0.0241 in assay [3]; 0.66 in [4]; -0.216 in assay [5]; 0.983 in assay [6]. Besides, the PBM binding z-score in assay [7] was 0.493; in assay [8], 2.41; in assay [9], 3.84; in assay [10] it was 2.88; in assay [11], 3.98; in [12], 2.01. The PBM binding z-score is 1.68 in [13]; 0.774 in assay [14]; 0.237 in assay [15]; 0.234 in assay [16]; 0.0145 in [17]; 0.241 in [18]. In addition, the PBM binding z-score in assay [19] amounted to 0.904; in [20], 0.253.

As for GCAGACAGGTGAAACGCAGGTAACTCGGGGTGGC, the PBM binding z-score in assay [1] was -0.13; in assay [2], 0.49; in assay [3], -0.695; in [4], 0.134; in [5], -0.553; in assay [6], 0.89. Moreover, the PBM binding z-score was 0.313 in assay [7]; 0.104 in assay [8]; -0.699 in assay [9]; -0.194 in assay [10]; 0.722 in assay [11]; 0.559 in [12]. Besides, the PBM binding z-score in assay [13] is -0.371; in assay [14] it was -1.17; in assay [15], -0.333; in assay [16], 0.0221; in assay [17], -0.587; in assay [18], 0.361. The results for the PBM binding z-score in assay [19] and in assay [20] were -1.06 and 0.754, respectively.
